For 40 compounds, Potency results are on record in PubChem BioAssay (Tox21).

Inconclusive results are not listed. Entries that show only a call come without a potency. The source made the active and inactive calls. Calls follow the shape of the dose curve; as a rule, active = well fitted cell-killing curve with a large enough effect in the repeat runs; inconclusive = weak or mixed curves; inactive = no such curve, though single readings can be large or run the other way. Positions of bridges follow the written chain, without caps; N, C: chain ends. Non-standard residues stand in square brackets, D forms with d. Residues, ends and D or L forms follow the SMILES beside them. pGlu = O=C1CC[C@@H](C(=O)O)N1; Orn = NCCC[C@H](N)C(=O)O; Mpa = O=C(O)CCS
Potency is read from the fitted curve at half-maximal effect.

A short description of this assay: qHTS assay to identify small molecule antagonists of the androgen receptor (AR) signaling pathway - cell viability counter screen (AID 743033; also: nearly all actives have a fitted effect of over 45% in size). Conditions: AR-bla HEK293 viability, CellTiter-Glo luminescence, 16 h; series mostly up to 58.5 µM. An excerpt:
National Center for Advancing Translational Sciences [NCATS]
NIH Chemical Genomics Center [NCGC]
U.S. Environmental Protection Agency [EPA]
National Institutes of Environmental Health Sciences [NIEHS]
National Toxicology Program [NTP]
U.S. Food and Drug Administration [FDA]
Androgen receptor (AR), a nuclear hormone receptor, plays a critical role in AR-dependent prostate cancer and other androgen related diseases. Endocrine disrupting chemicals (EDCs) and their interactions with steroid hormone receptors like AR may cause disruption of normal endocrine function as well as interfere with metabolic homeostasis, reproduction, developmental and behavioral functions. To identify the compounds that inhibit AR signaling, GeneBLAzer AR-UAS-bla-GripTite cell line (Invitrogen, Carlsbad, CA, USA) containing a beta-lactamase reporter gene under control of an Upstream Activator Sequence (UAS) stably integrated into HEK293 cells was used to screen the Tox21 10K compound library. The cytotoxicity of the Tox21 compound library against the AR-bla cell line was tested in parallel by measuring the cell viability using CellTiter-Glo assay in the same wells.
Tox21 Assay Protocol Summary:
AR-bla cells were dispensed at 2,000 cells/5 uL of assay medium per well into black wall/clear-bottom 1536-well plates using a Multidrop Combi (ThermoFisher Scientific, Waltham, MA) dispenser. After the assay plates were incubated at a 37C and 5% CO2 for 4 hr, 23 nL of compounds dissolved in DMSO, positive controls or DMSO only was transferred to the assay plate by a Pintool station (Kalypsys, San Diego, CA), followed by addition of 1 uL of agonist (R1881) in culture medium using a Bioraptr Flying Reagent Dispenser (FRD) workstation (Beckman Coulter, Indianapolis, IN, USA). The plates were incubated at a 37C and 5% CO2 for 16 h. After 1 uL of LiveBLAzerTM B/G FRET substrate was added using a Bioraptr FRD, the plates were incubated at room temperature for 2 h and fluorescence intensity was measured by an Envision plate reader (PerkinElmer, Shelton, CT). For cell viability readout that measures cytotoxicity, 4 ul/well of CellTiter-Glo reagent was added into the assay plates using a Bioraptr FRD. After 30 min incubation at room temperature, the luminescence intensity in the plates was measured using a ViewLux (PerkinElmer) plate reader.
In general terms: In qHTS, concentration-response curves come from the screen itself.
For `CCCCCCCCCCCCCCCC(=O)OCCC1CCN(CCCN2c3ccccc3Sc3ccc(S(=O)(=O)N(C)C)cc32)CC1`, the Potency result is “inactive”.

For the compound `CC(C)CN(C[C@@H](O)[C@H](Cc1ccccc1)NC(=O)O[C@H]1CO[C@H]2OCC[C@H]21)S(=O)(=O)c1ccc(N)cc1`, the Potency entry is “inactive”.

For `O=C(Cn1c(=O)sc2ccc(Cl)cc21)N1CCN(CCO)CC1`, the Potency result was “inactive”.

As to `O=C(O)C1=C(CSc2nnnn2CS(=O)(=O)O)CS[C@@H]2[C@H](NC(=O)[C@H](O)c3ccccc3)C(=O)N12`, the Potency entry is “inactive”.

On to `FC(F)(F)C(F)(F)C(F)(F)C(F)(F)C(F)(F)C(F)(F)F`, for which the Potency entry is “inactive”.

With `CCNC(=O)[C@@H]1CCCN1C(=O)[C@H](CCCN=C(N)N)NC(=O)[C@H](CC(C)C)NC(=O)[C@@H](CC(C)C)NC(=O)[C@H](Cc1ccc(O)cc1)NC(=O)[C@H](CO)NC(=O)[C@H](Cc1c[nH]c2ccccc12)NC(=O)[C@H](Cc1cnc[nH]1)NC(=O)[C@@H]1CCC(=O)N1`, the Potency entry is “inactive”.

Take `CN1CCN(C(c2ccccc2)c2ccc(Cl)cc2)CC1` (stereo not given): the Potency entry is “inactive”.

Take `CCCCC(=O)N(Cc1ccc(-c2ccccc2-c2nn[nH]n2)cc1)[C@@H](C(=O)O)C(C)C`: the Potency entry was “inactive”.

Take `NCCCC[C@H](NC(=O)[C@@H]1CCCN1C(=O)[C@@H]1CSSC[C@H](NC(=O)CNC(=O)CNC(=O)CN)C(=O)N[C@@H](Cc2ccc(O)cc2)C(=O)N[C@@H](Cc2ccccc2)C(=O)N[C@@H](CCC(N)=O)C(=O)N[C@@H](CC(N)=O)C(=O)N1)C(=O)NCC(N)=O` (H-GGGCYFQNCPKG-NH2; disulfide 4-9): the Potency entry is “inactive”.

As to `CN(CCO)CC(O)Cn1cnc2c1c(=O)n(C)c(=O)n2C` (stereo not given) (tested in a mixture with another compound), the Potency entry was “inactive”.

For the compound `CC1=C(/C=C/C(C)=C/C=C/C(C)=C/C=C/C=C(C)/C=C/C=C(C)/C=C/C2=C(C)C(=O)CCC2(C)C)C(C)(C)CCC1=O`, the Potency entry is “inactive”.

For `CC(CN1c2ccccc2Sc2ccc(S(=O)(=O)N(C)C)cc21)N(C)C` (stereo not given), the Potency entry is “inactive”.

Take `CO[C@@H]1[C@@H](O[C@@H]2O[C@H](C)[C@@H](O[C@H]3C[C@@](C)(O)[C@@H](OC(=O)CC(C)C)[C@H](C)O3)[C@H](N(C)C)[C@H]2O)[C@@H](CC=O)C[C@@H](C)[C@@H](O)/C=C/C=C/C[C@@H](C)OC(=O)C[C@H]1O`: the Potency result was “inactive”.

`CC[C@H](C)[C@H](NC(=O)[C@H](Cc1ccccc1)NC(=O)[C@H](C)NC(=O)[C@H](CC(=O)O)NC(=O)[C@H](CCCCN)NC(=O)[C@H](CO)NC(=O)[C@@H]1CCCN1C(=O)[C@@H]1CCC(=O)N1)C(=O)NCC(=O)N[C@@H](CC(C)C)C(=O)N[C@@H](CCSC)C(N)=O` ([pGlu]PSKDAFIGLM-NH2): the Potency entry is “inactive”.

With `O=c1[nH]cnc2[nH]cc(CN3CCCCC3)c12`, the Potency entry is “inactive”.

Take `COC(=O)CCC[N+](C)(C)C`: the Potency result is “inactive”.

With `CC(CCc1ccc(O)cc1)NCC(O)c1ccc(O)cc1` (stereo not given), the Potency entry was “inactive”.

As for `Oc1cc(O)cc(O)c1`, the Potency result is “inactive”.

For the compound `CCCCCCCCCCCCCCCCCC(=O)OC[C@@H](O)[C@H]1OC[C@H](O)[C@H]1O`, the Potency result is “inactive”.

As for `CCCCCCCCCCCCCC[n+]1ccc(C)cc1`, the Potency was 6.01 µM (active).

Take `O=P(O)(O)OC(Cn1cncn1)(Cn1cncn1)c1ccc(F)cc1F`: the Potency result was “inactive”.

Consider `C[C@@H]1C[C@H]2C3C[C@H](F)C4=CC(=O)C=CC4(C)[C@@]3(F)[C@@H](O)CC2(C)[C@@]1(O)C(=O)COC(=O)C(C)(C)C` (stereo not given in full), for which the Potency entry was “inactive”.

Take `C=Cc1c(C)c2cc3nc(cc4[nH]c(cc5nc(cc1[nH]2)C(C)=C5CCC(=O)OC)c(CCC(=O)O)c4C)[C@@]1(C)C3=CC=C(C(=O)OC)[C@H]1C(=O)OC`: the Potency result was “inactive”.

Consider `O=C(O)C1CCCN1` (stereo not given), for which the Potency entry was “inactive”.

Take `CC(C)(C)CC(C)(C)c1cc(Cc2cc(C(C)(C)CC(C)(C)C)cc(-n3nc4ccccc4n3)c2O)c(O)c(-n2nc3ccccc3n2)c1`: the Potency entry is “inactive”.

Turning to `CC(C)NCC(O)COc1ccccc1-n1cccc1` (stereo not given), the Potency result is “inactive”.

Turning to `O=C1NC(=O)[C@H]2[C@@H]1[C@@H]1C=C[C@H]2C1`, the Potency entry is “inactive”.

With `Cn1c(=O)c2c(ncn2CCOC(=O)C(C)(C)Oc2ccc(Cl)cc2)n(C)c1=O`, the Potency entry was “inactive”.

As to `Cn1nnnc1SCC1=C(C(=O)O)N2C(=O)[C@@H](NC(=O)[C@H](O)c3ccccc3)[C@H]2SC1`, the Potency entry is “inactive”.

`O=[N+]([O-])c1c(Cl)cccc1-c1c[nH]cc1Cl`: the Potency entry is “inactive”.

On to `C[C@]12CC[C@@H]3c4ccc(OC(=O)c5ccccc5)cc4CC[C@H]3[C@@H]1CC[C@@H]2O`, for which the Potency entry was “inactive”.

Consider `COC(=O)C1=C(C)NC(C)=C(C(=O)O[C@H]2CCN(Cc3ccccc3)C2)[C@H]1c1cccc([N+](=O)[O-])c1`, for which the Potency entry is “inactive”.

For the compound `O=C(O)c1ccc(OCCn2ccnc2)cc1`, the Potency result is “inactive”.

`C[C@H]1[C@@H](OC(=O)CCC(=O)O)O[C@@H]2OC3(C)CC[C@H]4[C@H](C)CC[C@@H]1[C@@]24OO3`: the Potency entry is “inactive”.

With `CCOC(=O)C1=C[C@@H](OC(CC)CC)[C@H](NC(C)=O)[C@@H](N)C1`, the Potency result is “inactive”.

Regarding `CCCCC/C=C\C/C=C\C/C=C\CCCCC(=O)O`, the Potency result was “inactive”.

Consider `Cc1cccc(Nc2ncccc2C(=O)O)c1C`, for which the Potency entry is “inactive”.

As for `CCOc1ccc(C[C@H]2NC(=O)CCSSC[C@@H](C(=O)N3CCC[C@H]3C(=O)N[C@@H](CCCN)C(=O)NCC(N)=O)NC(=O)[C@H](CC(N)=O)NC(=O)[C@H]([C@@H](C)O)NC(=O)[C@H]([C@@H](C)CC)NC2=O)cc1` ([Mpa][dY](Et)ITNCP[Orn]G-NH2; disulfide 1-6), the Potency entry is “inactive”.

Regarding `CN1CCc2c(c3ccccc3n2Cc2ccccc2)C1`, the Potency entry is “inactive”.

With `CC(=O)O[C@]1(C(C)=O)CC[C@H]2[C@@H]3CCC4=CC(=O)CC[C@]4(C)[C@@]3(F)[C@@H](O)C[C@@]21C`, the Potency entry was “inactive”.
